An excerpt weighted towards active compounds, which were near 11% of everything screened.
HEK cytotox = HEK 293 cell cytotoxicity. HEK 293 viability, ATP luminescence (CellTiter-Glo), 48-72 h. Potency, µM (titrated, usually from 115 µM), inactives show at the top dose activity change, negative = cytotoxicity, most hits filed as inhibitors. actives 6.6% (n = 94,000). AID 1345083; active = well fitted curve in the direction sought with a large enough effect; inconclusive = small, poorly fitted or top-dose-only effect, or another doubt; inactive = no such curve, though single readings can be large; an effect the other way counts as inactive or inconclusive; note: % is set by controls: 0 for no effect and ±100 for the full control effect; nearly all actives have a fitted effect of over 60% in size
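CellTiter-Glo luminescence (cellular ATP) was read after 48 or 72 hr of compound exposure at 37 degree Celsius. Cells were HEK 293 plated at 250 cells/well.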
NPR1 antag = human Npr1 receptor antagonism | P16066 | HEK293 hNpr1 GloSensor cGMP, ANP-stimulated luminescence | Potency, µM (doses to about 46.3 µM), for the others: top-dose activity change, negative = inhibition, most hits filed as inhibitors | actives 1.6% (n = 76,000) | AID 1347048; note: % is set by controls: 0 for no effect and ±100 for the full control effect; nearly all actives have a fitted effect of over 60% in size
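Compound pre-incubated 30 min at room temperature on GloSensor-loaded HEK293 cells stably carrying hNpr1 and the pGS-40F cGMP biosensor. Stimulation uses hNppA at 0.1 nM final; luminescence is taken at baseline and 20 min post-agonist.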
NIH3T3 tox = kills NIH 3T3 cells; NIH 3T3 viability, CellTiter-Glo ATP luminescence, 48-72 h; Potency, µM (top dose mostly 96.7 µM), without a hit: at the top dose activity change, negative = cytotoxicity, most hits filed as inhibitors; actives 4.3% (n = 94,000); AID 1345082; active = well fitted curve in the direction sought with a large enough effect; inconclusive = small, poorly fitted or top-dose-only effect, or another doubt; inactive = no such curve, though single readings can be large; an effect the other way counts as inactive or inconclusive; note: % is set by controls: 0 for no effect and ±100 for the full control effect; nearly all actives have a fitted effect of over 55% in size
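Mouse fibroblast NIH 3T3 cells, 400 per well, received compound via pintool and were incubated for 48 or 72 hr prior to CellTiter-Glo ATP luminescence measurement.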
FLuc inh = Photinus pyralis luciferase inhibition; P08659; purified P. pyralis luciferase, luminescence, biochemical; Potency, µM (top dose mostly 115 µM), actives largely listed as inhibitors; actives 2.5% (n = 76,000); AID 1347043; active = well fitted curve in the direction sought with a large enough effect; inconclusive = small, poorly fitted or top-dose-only effect, or another doubt; inactive = no such curve, though single readings can be large; an effect the other way counts as inactive or inconclusive; note: % is set by controls: 0 for no effect and ±100 for the full control effect; nearly all actives have a fitted effect of over 65% in size
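Inhibitors were tested against purified firefly luciferase in a biochemical, low-substrate format (both substrates at 10uM) and luminescence measured with a CCD imager.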
NPR1 antag cnf = confirmation of human Npr1 natriuretic peptide receptor antagonists | shares compounds with NPR1 antag | HEK293 hNpr1 cGMP GloSensor luminescence, ANP-stimulated | Potency, µM (series often up to 57.6 µM), without a hit: top-dose activity change, negative = inhibition, actives largely listed as inhibitors | actives 76% (n = 1,400) | AID 1347044; note: nearly all actives have a fitted effect of over 70% in size
NPR2 antag = hNpr2 antagonism, selectivity versus Npr1; AID 1347046; HEK293 hNpr2 GloSensor cGMP luminescence, CNP-stimulated; Potency, µM (titrated, usually from 57.6 µM), inactives show at the top dose activity change, negative = inhibition, most hits filed as inhibitors; shares compounds with NPR1 antag; actives 67% (n = 1,400); note: nearly all actives have a fitted effect of over 70% in size
FLuc inh counter = counter-screen for Npr1 antagonists: firefly luciferase inhibitors. shares compounds with NPR1 antag. purified FLuc enzyme, luminescence, Km substrate. Potency, µM (highest dose often 57.6 µM), for the others: top-dose activity change, negative = inhibition, most hits filed as inhibitors. actives 0.7% (n = 1,400). AID 1347047; active = well fitted curve in the direction sought with a large enough effect; inconclusive = small, poorly fitted or top-dose-only effect, or another doubt; inactive = no such curve, though single readings can be large; an effect the other way counts as inactive or inconclusive; note: 0% is about no effect
GloSensor cGMP = counter-screen for Npr1 antagonists: GloSensor control cell line; actives 69% (n = 1,400); HEK293 GloSensor cGMP, SNP-stimulated, luminescence; shares compounds with NPR1 antag; Potency, µM (top dose mostly 57.6 µM), inactives show at the highest dose activity change, negative = inhibition, actives largely listed as inhibitors; note: % is set by controls: 0 for no effect and ±100 for the full control effect; nearly all actives have a fitted effect of over 70% in size
* = called active by the depositor; i = inactive; ? = inconclusive; . = no result given; [ ] = dose if it differs, or a comment. Unless noted, calls come from the whole dose curve. Potency is the fitted concentration of half-maximal effect.

SMILES	HEK cytotox	NPR1 antag	NIH3T3 tox	FLuc inh	NPR1 antag cnf	NPR2 antag	FLuc inh counter	GloSensor cGMP
CNC(=O)c1cc(C)nc2onc(C3CCN(C(=O)c4ccccc4)CC3)c12	-2%	.	-24%	.	.	.	.	.
Cc1oc2ccn(Cc3cccc(F)c3)c(=O)c2c1C(=O)NCc1cccc(F)c1	?	-16%	?	i	.	.	.	.
COc1ccc(C(=O)Nc2ccc(-c3noc([C@@H]4CCCN4Cc4ccco4)n3)cn2)cc1	?	13µM*	?	i	14µM*	19µM*	?	17µM*
COc1cccc(C(=O)N2CCCN(c3cc(-c4ccc(Cl)cc4)[nH]n3)CC2)c1OC	?	11µM*	?	i	19µM*	17µM*	5%	15µM*
O=C(N[C@H]1CO[C@H]2[C@@H]1OC[C@@H]2n1nnnc1Oc1ccc(-n2ccnc2)cc1)c1ccc(C(F)(F)F)cc1	35µM*	11µM*	-33%	i	17µM*	14µM*	2%	15µM*
Cc1nc(N2CCC(NC(=O)c3nccc4ccccc34)CC2)cc(C(F)(F)F)n1	?	11µM*	?	i	19µM*	17µM*	0%	14µM*
Cc1cccc(-n2nc(-c3c(C)nc4scc(CC(=O)NCCc5ccccc5)n4c3=O)cc2C)c1	?	-17%	?	i	.	.	.	.
CCN1CCN(C(=O)CCC[C@@H]2[C@H]3CCCN4CCC[C@@H](CN2Cc2ccccc2)[C@@H]34)CC1	?	3%	?	i	.	.	.	.
Cc1nn(-c2ccccc2)c2c1C(C)N(C1CN(C(=O)c3ccc(Cl)cc3)C1)C2=O (stereo unspecified)	-27%	.	-12%	.	.	.	.	.
Cc1ccc(NC(=O)C2CCN(c3cc(C(F)(F)F)ncn3)CC2)cc1	?	8.9µM*	?	i	14µM*	15µM*	0%	12µM*
O=C(Cc1cccs1)N1CCCCCC1c1nnc(-c2ccccc2)o1 (stereo unspecified)	?	.	-16%	.	.	.	.	.
COc1ccc(C(=O)N2CCCN(CCn3nc4n(c3=O)CCCC4)CC2)cc1	-16%	.	-10%	.	.	.	.	.
O=C(COc1ccc(F)cc1)N1CC(Oc2cccc(-c3nc(-c4ccccc4)no3)c2)C1	?	-17%	?	?	.	.	.	.
COc1ccc(OC)c(S(=O)(=O)N[C@H]2CO[C@H]3[C@@H]2OC[C@H]3OC(=O)Nc2ccc(Oc3ccccc3)cc2)c1	?	8.9µM*	?	i	11µM*	14µM*	-7%	9.7µM*
Cc1ccc(C(=O)N2CCN(C(=O)c3nnn4c3COC(c3ccc(Cl)cc3)C4)CC2)c(C)c1 (stereo unspecified)	?	?	?	i	22µM*	24µM*	2%	22µM*
CC(C)c1ccc(CN2C[C@@H]3[C@H](C2)N(CCOc2ccccc2)C(=O)C(C)(C)[S+]3(=O)[O-])cc1	?	-1%	?	i	.	.	.	.
O=C(c1ccncc1)N1CC2CCC(C1)N2Cc1ccc(-c2ccsc2)cc1	?	2.5µM*	?	i	6.9µM*	6.9µM*	3%	6.1µM*
CC1(C(=O)NCc2ccco2)CN(Cc2ccccc2)Cc2ccc(N3CCOCC3)nc21 (stereo unspecified)	?	-11%	?	i	.	.	.	.
CC1Oc2ccc(NC(=O)Cc3cccs3)cc2CN(Cc2ccc(Cl)cc2)C1=O (stereo unspecified)	?	14µM*	40µM*	i	27µM*	27µM*	3%	24µM*
CS(=O)(=O)c1ccc(CN2CC[C@@H](c3ccc4ccccc4c3)[C@H](O)C2)cc1	40µM*	?	?	i	?	?	4%	24µM*
COc1cccc(-c2noc(CC3CCN(C(=O)CCCc4ccccc4)CC3)n2)c1	?	?	?	i	?	?	0%	31µM*
CCc1nc(C)c(C(=O)Nc2nn(C)c3cccc(N4CCOC4=O)c23)o1	-6%	1%	i	i	.	.	.	.
CN(Cc1cccnc1)c1ccc2ncc(Nc3cc(F)cc(N4CCOCC4)c3)n2n1	?	?	28µM*	i	35µM*	?	-11%[86.2 µM]	?
Cc1cccc(C(=O)Nc2cccc(C3OC(=O)N(Cc4ccccc4)C3C(=O)NCC(C)C)c2)c1 (stereo unspecified)	?	-3%	?	?	.	.	.	.
COc1ccc2cc1Nc1ccc(cc1)C[C@H](NCc1ccc(C)o1)C(=O)N(C)[C@H](C(=O)NCCC(C)C)C2	?	2%	?	i	.	.	.	.
SMILES	HEK cytotox	NPR1 antag	NIH3T3 tox	FLuc inh	NPR1 antag cnf	NPR2 antag	FLuc inh counter	GloSensor cGMP
O=C(OCc1ccccc1)N1CCC2(CC1)C(=O)NN=C2c1cccnc1	?	?	?	i	19µM*	22µM*	1%	17µM*
Cc1ccc(C(=O)NC2CCN(CCn3nc4n(c3=O)CCCC4)C2)cc1 (stereo unspecified)	-11%	.	-21%	.	.	.	.	.
CCCCCN(CCC(=O)NCc1ccc2c(c1)OCO2)C(=O)c1cc(C)oc1C	?	13µM*	32µM*	i	?	?	2%	1%
O=C(NCc1ccccc1)C1CCN(C(=O)c2ncn3c2COC(c2ccc(Cl)cc2)C3)CC1 (stereo unspecified)	11%	4%	i	?	.	.	.	.
CCC(=O)N1CCC2(CC1)CC(N(Cc1ccccc1)C1CC1)CCO2 (stereo unspecified)	-28%	-11%	2%	i	.	.	.	.
COc1ccc(CNC(=O)c2cc3n(n2)CC(c2ccc(Cl)cc2)OC3)cc1 (stereo unspecified)	32µM*	22µM*	?	i	27µM*	22µM*	-6%	22µM*
Cc1ccc(CN2CCCCCCNC(=O)[C@@H]3C[C@@H](C(=O)N4CCc5ccccc5C4)C[C@@H]32)o1	?	-16%	?	i	.	.	.	.
O=C(c1ccc(-c2ncc3cnc(-c4cccc(F)c4)cn23)cc1)N1CCc2cccnc21	10µM*	18µM*	32µM*	i	14µM*	14µM*	-17%[86.2 µM]	18µM*
Cc1nn2c(c1-c1ccccc1Oc1ccccc1)N(C(=O)Cc1ccc3c(c1)OCO3)CCC2	?	7.9µM*	?	i	11µM*	5.4µM*	-4%	-24%
